BAZ2B inh – blocks human BAZ2B | 360,000 tested, 4.4% active | AID 504333 | AlphaScreen BAZ2B-H3K14Ac peptide displacement | Q9UIF8 | Potency, µM (doses to about 114 µM), for the others: top-dose activity change, negative = inhibition, hits mostly inhibitors; also: % is scaled to controls: 0 for no effect and ±100 for the full control effect; nearly all actives have a fitted effect of over 60% in size
Target sequence (Q9UIF8 whole entry, looked up): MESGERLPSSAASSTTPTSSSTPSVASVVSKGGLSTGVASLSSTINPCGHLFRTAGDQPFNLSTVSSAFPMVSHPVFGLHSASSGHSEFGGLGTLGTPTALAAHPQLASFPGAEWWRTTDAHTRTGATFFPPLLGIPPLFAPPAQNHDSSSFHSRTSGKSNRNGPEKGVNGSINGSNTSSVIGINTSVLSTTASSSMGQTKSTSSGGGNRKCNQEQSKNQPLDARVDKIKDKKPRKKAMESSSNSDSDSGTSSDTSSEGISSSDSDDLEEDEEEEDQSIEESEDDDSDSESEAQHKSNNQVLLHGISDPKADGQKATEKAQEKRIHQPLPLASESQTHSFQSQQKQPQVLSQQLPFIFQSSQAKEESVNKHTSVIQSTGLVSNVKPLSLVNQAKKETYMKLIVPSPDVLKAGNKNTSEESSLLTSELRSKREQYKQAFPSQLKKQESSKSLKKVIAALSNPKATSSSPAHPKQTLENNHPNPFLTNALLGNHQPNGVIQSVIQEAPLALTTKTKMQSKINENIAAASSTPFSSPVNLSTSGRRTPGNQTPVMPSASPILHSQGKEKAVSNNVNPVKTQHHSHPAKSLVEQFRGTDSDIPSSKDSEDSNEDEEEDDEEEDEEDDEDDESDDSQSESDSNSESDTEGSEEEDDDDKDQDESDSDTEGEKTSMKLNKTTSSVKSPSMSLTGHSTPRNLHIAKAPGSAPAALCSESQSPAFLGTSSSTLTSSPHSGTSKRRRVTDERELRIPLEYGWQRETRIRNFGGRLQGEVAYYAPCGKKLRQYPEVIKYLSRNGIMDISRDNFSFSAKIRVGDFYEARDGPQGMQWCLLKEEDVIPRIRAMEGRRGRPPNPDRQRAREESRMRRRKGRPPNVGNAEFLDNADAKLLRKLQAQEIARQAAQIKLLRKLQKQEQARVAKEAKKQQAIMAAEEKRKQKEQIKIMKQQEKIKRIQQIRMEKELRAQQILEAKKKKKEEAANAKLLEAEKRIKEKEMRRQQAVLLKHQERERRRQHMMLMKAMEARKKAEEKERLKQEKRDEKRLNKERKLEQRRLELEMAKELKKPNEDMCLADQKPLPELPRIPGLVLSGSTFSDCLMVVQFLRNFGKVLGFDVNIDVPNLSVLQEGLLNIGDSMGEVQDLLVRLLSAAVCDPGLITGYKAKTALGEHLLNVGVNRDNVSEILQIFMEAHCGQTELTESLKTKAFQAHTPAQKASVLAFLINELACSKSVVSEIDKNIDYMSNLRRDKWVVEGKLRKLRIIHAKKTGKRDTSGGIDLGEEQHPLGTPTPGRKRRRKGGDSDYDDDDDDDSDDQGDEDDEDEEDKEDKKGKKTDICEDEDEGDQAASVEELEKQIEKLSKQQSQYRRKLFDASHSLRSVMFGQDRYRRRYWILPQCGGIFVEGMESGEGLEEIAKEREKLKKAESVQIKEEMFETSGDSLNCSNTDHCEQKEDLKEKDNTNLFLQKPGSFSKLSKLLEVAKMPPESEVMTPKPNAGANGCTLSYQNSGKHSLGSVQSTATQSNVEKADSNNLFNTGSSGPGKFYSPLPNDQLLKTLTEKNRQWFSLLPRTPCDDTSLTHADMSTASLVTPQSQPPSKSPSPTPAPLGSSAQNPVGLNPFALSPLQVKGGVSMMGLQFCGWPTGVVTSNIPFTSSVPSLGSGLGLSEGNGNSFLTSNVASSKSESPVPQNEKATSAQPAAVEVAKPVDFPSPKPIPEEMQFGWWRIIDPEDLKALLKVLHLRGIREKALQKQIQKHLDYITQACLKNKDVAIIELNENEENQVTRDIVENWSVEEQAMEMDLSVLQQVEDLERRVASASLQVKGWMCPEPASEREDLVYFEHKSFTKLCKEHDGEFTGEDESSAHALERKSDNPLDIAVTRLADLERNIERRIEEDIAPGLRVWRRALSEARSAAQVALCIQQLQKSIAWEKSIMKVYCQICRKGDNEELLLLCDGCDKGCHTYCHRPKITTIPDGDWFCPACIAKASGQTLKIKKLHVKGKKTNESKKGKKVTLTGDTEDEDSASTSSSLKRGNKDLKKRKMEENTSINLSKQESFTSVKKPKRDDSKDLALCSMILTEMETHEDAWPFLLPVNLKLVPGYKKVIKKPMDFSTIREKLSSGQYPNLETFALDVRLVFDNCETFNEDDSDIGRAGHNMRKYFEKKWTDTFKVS
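Complex of BAZ2B and biotin-H3K14Ac (50 nM apiece) forms over 30 min at RT, then faces library compounds up to 110 uM for another 30 min; AlphaScreen beads added, 20 min dark incubation, luminescence read.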
HP1b binding inh – blocks HP1-beta chromodomain binding to methylated histone tails. P83916. 390,000 tested, 0.56% active. Potency, µM (highest dose often 114 µM), without a hit: at the highest dose activity change, negative = inhibition, actives largely listed as inhibitors. AlphaScreen HP1-beta / biotin-H3K9me3 peptide binding; also: nearly all actives have a fitted effect of over 70% in size
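Compound inhibition of the preformed complex between 50 nM HP1-beta and 50 nM biotinylated H3K9me3 peptide was read by AlphaScreen. Buffer was PBS pH 7.4 with 0.01% Tween-20. Incubations ran 30 min at room temperature, with 10 ug/mL donor/acceptor beads.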
JMJD2A Tudor inh – blocks the human JMJD2A Tudor domain; O75164; AlphaScreen JMJD2A-Tudor / H3K4me3 peptide binding; Potency, µM (top dose mostly 114 µM), without a hit: at the top dose activity change, negative = inhibition, usual class: inhibitors; 390,000 tested, 4.4% active; also: % is scaled to controls: 0 for no effect and ±100 for the full control effect; nearly all actives have a fitted effect of over 50% in size
G9a inh – blocks human histone lysine methyltransferase G9a. 350,000 tested, 8.8% active. Potency, µM (doses to about 102 µM), inactives show at the top dose activity, negative = inhibition, actives largely listed as inhibitors. G9a H3K9 monomethylation, AlphaScreen, 2 h; also: % is scaled to controls: 0 for no effect and ±100 for the full control effect; nearly all actives have a fitted effect of over 75% in size
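Enzyme 20 nM + cpd, 15 min RT; add b-H3K9 pep 500 nM / SAM 20 uM; 2 h RT; anti-H3K9me1 Ab 0.5 ug/mL + SA donor / anti-rabbit acceptor beads 20 ug/mL each, 10 min; AlphaScreen read.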
GLS inhibitor – glutaminase GLS (human) inhibition | GLS enzymatic activity, qHTS titration | O94925 | Potency, µM (highest dose often 45.5 µM), for inactives: at the highest dose activity change, negative = inhibition, usual class: inhibitors | 410,000 tested, 0.21% active; also: % is scaled to controls: 0 for no effect and ±100 for the full control effect
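hKGA; 45 mM KH2PO4 pH 8.2 + 0.02% Tween-20; cpd via pin tool; 1 mM Gln soln; GluOx/HRP/Amplex Red; RT 30 min; fluor. t0 & final.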
* = called active by the depositor; ? = inconclusive; . = no result given; [ ] = remark or other dose. In the library only some 10% were active in any assay of this set; here they are far more common. Calls follow the shape of the dose curve; as a rule, active = well fitted curve in the direction sought with a large enough effect; inconclusive = small, poorly fitted or top-dose-only effect, or another doubt; inactive = no such curve, though single readings can be large; an effect the other way counts as inactive or inconclusive. Potency is read from the fitted curve at half-maximal effect.

SMILES	BAZ2B inh	HP1b binding inh	JMJD2A Tudor inh	G9a inh	GLS inhibitor
CCCn1c(N2CCN(CC(=O)c3c[nH]c4ccccc34)CC2)nc2c1c(=O)[nH]c(=O)n2C	17.3%	13.6%	44.7µM*	?	11.9%
Cc1cc(-c2nnc3n2N=C(c2ccc(-c4ccccc4)cc2)CS3)n[nH]1	-35.1%	0.7%	-18.5%[11.4 µM]	?	0.1%
COc1cc(CN(C)CCc2ccccn2)cc(OC)c1OC	20µM*	?	7.94µM*	?	9.6%
COC(=O)c1c(C)n(-c2ccccc2)c2ccc(O)cc12	-34.9%	-6.6%	?	-3.2%[0.0925 µM]	12.0%
Oc1cc(O)cc(O)c1	.	.	.	12.3%[59 µM]	-22.7%
O=C1/C(=C/c2cccs2)SC(=S)N1CC(=O)N1CCCCC1CCO (stereo not drawn)	?	38.6%	0.4%	70.8µM*	-0.1%
c1ccc(-c2cc3n(c2)CCc2ccccc2-3)cc1	-33.2%	-16.0%	?	3.16µM*	9.5%
Nc1nc2c(ncn2[C@@H]2O[C@H](CNS(=O)(=O)C3CC3)[C@@H](O)[C@H]2O)c(=O)[nH]1	.	.	.	.	10.7%
CS(=O)(=O)N1CCN(c2ccccc2NC(=S)NC(=O)c2cccs2)CC1	?	15.7%	-10.5%[11.4 µM]	17.0%	-15.4%
COc1ccc(-c2nc(CSc3nncn4c3cc3sccc34)c(C)o2)cc1OC	-23.0%	7.9%	-21.2%	-45.9%[59 µM]	-5.6%
O=C(CSc1nnc(NC(=O)C2CC(=O)N(c3ccccc3)C2)s1)NCC1CCCO1 (stereo not drawn)	-2.0%	38.9%	-7.4%	39.8µM*	0.7%
CCOc1cc(/C=N/NC(=O)C(=O)NCCCOC(C)C)cc(Br)c1O	-4.4%	35.1%	-11.0%	?	30.4%
CC(=O)c1cccc(NC(=S)NNC(=O)c2ccc(C)c([N+](=O)[O-])c2)c1	-5.6%	-13.8%	?	20µM*	19.2%
COc1ccc(CNc2ncc(-c3ccc(Cl)cc3)n2C)c(OC)c1OC	?	?	25.1µM*	70.8µM*	2.5%
COc1ccc(/C(C)=N/N=C2/NC(=O)CC(C(=O)O)S2)cc1 (stereo not drawn)	-2.6%	8.3%	44.7µM*	11.7%[59 µM]	?
Cc1cc(-c2n[nH]c(=S)n2Cc2ccccc2)cs1	-9.7%	-2.1%	17.8µM*	1.26µM*	2.2%
Cc1cc(SC(C)C(=O)NCC(=O)Nc2ccc(F)c(F)c2F)nc2ccccc12 (stereo not drawn)	-3.2%	35.3%	1.4%	22.9%	-5.1%
O=C1C([N+](=O)[O-])=C(O)c2cccc3cccc1c23	44.7µM*	.	.	1.26µM*	.
O=[N+]([O-])c1ccc(/C=N/NS(=O)(=O)c2ccc(Cl)cc2)o1	-38.1%	24.0%	?	3.55µM*	7.3%
CCOC(=O)N1CCC(N2C(=O)c3ccc(C(=O)NCc4ccc(F)cc4)cc3C2=O)CC1	6.4%	22.6%	-8.8%	?	-3.5%
CCCC(C(=O)Nc1cccc(S(=O)(=O)N2CCCC2)c1)c1ccccc1 (stereo not drawn)	3.8%	25.6%	4.4%	15.8µM*	-12.1%
CC(C)NC(=S)N/N=C/c1ccc(N2CCOCC2)cc1	-29.9%	26.4%	-18.1%	15.1%[59 µM]	25.0%
CCS(=O)(=O)NCC(c1ccco1)N1CCN(c2ccc(OC)cc2)CC1 (stereo not drawn)	10.7%	14.3%	-25.0%	46.6%[59 µM]	10.5%
COc1ccc(OC)c(S(=O)(=O)N2CCCC(C(=O)NCCN3CCOCC3)C2)c1 (stereo not drawn)	-14.7%	23.5%	-7.7%	-10.1%	-3.5%
Cn1c(-c2sc3cc(C(F)(F)F)cnc3c2-c2cccnc2)n[nH]c1=S	-9.3%	-13.1%	-26.7%[11.4 µM]	3.55µM*	8.9%
SMILES	BAZ2B inh	HP1b binding inh	JMJD2A Tudor inh	G9a inh	GLS inhibitor
CC(C)(C)OC(=O)NCC12C=CC(O1)C1C(=O)N(Cc3ccccc3)C(=O)C12 (stereo not drawn)	-0.4%	34.7%	-7.8%	10µM*	0.1%
CC1(C(=O)NS(=O)(=O)c2cccs2)CCN1C(=O)CC1CCCCC1 (stereo not drawn)	.	.	.	.	-2.2%
CCCc1cc(C(=O)N/N=C/c2cccn2C)cs1	44.7µM*	?	?	?	-14.7%
COc1cccc(C2c3c(ncn(-c4ccccc4C#N)c3=N)Oc3ccc4ccccc4c32)c1 (stereo not drawn)	.	.	56.2µM*	.	.
O=C(NCC1CCOCC1)c1ccc(-c2ccc(F)c(F)c2)c2ccoc12	.	.	.	.	-9.8%
O=C(Nc1ccc(S(=O)(=O)Nc2ncccn2)cc1)c1ccc2ncsc2c1	39.8µM*	-5.8%	35.5µM*	44.7µM*	?
CCc1ccc(N2CC(C(=O)Nc3nc4ccc(S(C)(=O)=O)cc4s3)CC2=O)cc1 (stereo not drawn)	-1.9%	-33.4%	-21.0%	39.8µM*	-13.2%
CC1(C(=O)NS(=O)(=O)c2ccc3c(c2)CCO3)CCN1C(=O)C1(c2ccc(Cl)cc2)CCC1 (stereo not drawn)	.	.	.	.	4.5%
CC(C)c1nnc2n1N=C(c1ccc(Cl)cc1)CS2	-1.8%	20.2%	-19.3%	.	-1.2%
O=C(Nc1ccc(Br)cc1F)c1ccc2c(c1)OCCO2	-2.5%	4.8%	-11.0%	50.1µM*	0.4%
COc1cccc(/C=C2\SC(=S)N(CCCC(=O)Nc3ccc(C(=O)O)cc3)C2=O)c1	?	-9.0%	?	.	8.8%
Cc1ccc(Cl)cc1NC(=O)Cn1c(SCC(=O)NCc2ccccc2)nc2ccccc21	-17.0%	24.1%	-7.0%	1.5%[12.7 µM]	-0.9%
Nc1cc(-c2ccc(Br)cc2)nn1S(=O)(=O)c1cccc2nsnc12	?	-13.0%	?	?	-7.4%
CC(C)(C)c1ccc(-c2nnc3sc(-c4ccccn4)nn23)cc1	?	-5.8%	-26.1%	31.6µM*	-1.7%
Cc1cc(C)c(S(=O)(=O)N2CCOC2CNC(=O)C(=O)NCc2cccnc2)c(C)c1 (stereo not drawn)	-4.2%	38.0%	-3.5%	-5.2%	-1.5%
O=C(CC1NCCNC1=O)Nc1ccc(F)c(Cl)c1 (stereo not drawn)	-11.7%	19.8%	-8.2%	9.7%[59 µM]	-2.9%
COc1ccc(-n2c(C)cc(C(=O)CCl)c2C)cc1	44.7µM*	0.3%	?	56.2µM*	-0.6%
O=S(=O)(c1ccccc1)c1nc(-c2ccccc2)oc1N1CCCC1	-4.5%	5.9%	79.4µM*	5.1%	-9.5%
CCOc1c(Br)cc(CNC2CCCCCCC2)cc1OC	-25.1%	16.7%	-16.1%	-40.9%	0.3%
O=C(c1cccc(F)c1)N1CCC(N2CCCCCC2)CC1	56.2µM*	?	2.24µM*	22.4µM*	-0.2%
O=C(NCCC1=CCCCC1)c1coc(=O)c(Br)c1	-6.0%	15.1%	-12.2%	7.8%[59 µM]	0.6%
Cc1ccc(S(=O)(=O)c2nc(-c3ccccc3)oc2N2CCN(c3ccccc3)CC2)cc1	-19.7%	-12.6%	-28.5%	-32.2%[59 µM]	-5.5%
Cc1ccc(OCC(=O)NNC(=O)c2ccc(NC(=O)C3CC3)cc2)c(C)c1	-2.2%	30.2%	-15.7%	65.6%	8.9%
CC(=O)/C=C\c1ccccc1OC(=O)c1cc2ccccc2oc1=O	-2.9%	22.8%	-12.1%	.	2.7%

Screening data (PubChem BioAssay)
